Test results taken from PubChem BioAssay AID1159580 (chemical genetic matrix, 2015).
Among all 5,500 compounds or so, about 2,000 (36%) were called active. About 18% were inconclusive and are not listed. Cut-off read from the data, not from the text of the source: active = normalized growth mostly below about 0.91 (no sharp cut-off); inconclusive = no clear call, values can overlap the other calls; inactive = mostly above about 0.92. The list shows a part of the results.

Assay: chemical genetic growth profiling, strain panel (AID 1159580);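 note: tested at 20 µM; growth read once vehicle control cultures reached saturation at 30 °C; 1 = growth at the plate median or of vehicle wells; lower values mean less growth of the strain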
Settings: S. cerevisiae deletion strains, growth OD

Measured: normalized growth

NC(=O)c1cc(N2CC2)c([N+](=O)[O-])cc1[N+](=O)[O-]
inactive: locus YAL040C, strain CLN3, hits give low values 1 | locus YCL061C, strain MRC1 (second series), hits give low values 0.994 | locus YDR363W, strain ESC2, hits give low values 0.993 | locus YER002W, strain NOP16, hits give low values 1.02 | locus YMR263W, strain SAP30, hits give low values 1 | locus YMR307W, strain GAS1, hits give low values 0.986 | locus YNL175C, strain NOP13, hits give low values 1.02 | locus YNL197C, strain WHI3, hits give low values 1 | locus YNL224C, strain SQS1, hits give low values 0.997 | locus YOR083W, strain WHI5 (second series), hits give low values 1.01
